The supplement of paper PMC11383364

Tested on: SUM149
Test: percent difference in area under dose-response curve of relative cell number, RPMI vs HPLM; higher = drug relatively more effective in HPLM than RPMI (negative = less effective in HPLM)
Conditions: treatment time: 72 h; dose range: 10-point, 1 nM to 20 µM; media compared: RPMI vs HPLM
Protocol: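 SUM149 triple-negative breast cancer cells, 500 cells/well in 384-well plates, were grown in RPMI or human plasma-like medium (HPLM) with 5% dialyzed FBS. They were pin-transferred with an anticancer plus metabolic-inhibitor library in 10-point dose series (20 µM to 1 nM). After 72 h, cells were fixed, stained with bisbenzimide and counted by Acumen plate cytometry. The AUC of relative survival vs dose was computed per medium, and the percent difference in AUC between RPMI and HPLM is reported.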

Compound	percent difference in area under dose-response curve
COc1cc(OC2CCN(C)CC2)ccc1Nc1ncc2c(n1)n(C1CCCC1)c(=O)n2C	-4.5%
COc1ccc(COc2cc3oc(=O)c4cc(C(C)O)ccc4c3cc2OC)cc1 (stereo not given) [Palomid_529]	-0.0774%
O=C(O)Cc1cccc(OCCCN(Cc2cccc(C(F)(F)F)c2Cl)CC(c2ccccc2)c2ccccc2)c1	1.28%
CN1CCN(c2cccc(Nc3nc4c(-c5ccc(S(C)(=O)=O)cc5)cccn4n3)c2)CC1	-13.7%
CC(C)(C)C(=O)Nc1ccc2c(c1)C(=O)C(=O)c1ccccc1-2	2.11%
C[C@@H](O[C@H]1OCCN(Cc2n[nH]c(=O)[nH]2)[C@H]1c1ccc(F)cc1)c1cc(C(F)(F)F)cc(C(F)(F)F)c1 [Aprepitant]	-2%
CN(C)Cc1c(C(=O)NCCOc2ccc(C(=O)NO)cc2)oc2ccccc12	0.731%
CN[C@H]1CN(c2ccc3c(=O)c(C(=O)O)cn(-c4nccs4)c3n2)C[C@@H]1OC [Voreloxin]	-18%
Cn1cncc1[C@@](N)(c1ccc(Cl)cc1)c1ccc2c(c1)c(-c1cccc(Cl)c1)cc(=O)n2C [Tipifarnib]	-21.7%
CN(C)CCCn1cc(C2=C(c3c[nH]c4ccccc34)C(=O)NC2=O)c2ccccc21	0.14%
CCC[C@H](NC(=O)/C(C#N)=C/c1cccc(Br)n1)c1ccccc1	5.71%
Cc1cccc(Nc2nc(-c3ccncc3)cs2)c1	-3.22%
Cc1ccc(NC(=O)c2ccc(CN3CCN(C)CC3)cc2)cc1Nc1nccc(-c2cccnc2)n1 [Imatinib_Mesylate]	-3.71%
Cc1ccc(-n2nc(C(C)(C)C)cc2NC(=O)Nc2ccc(OCCN3CCOCC3)c3ccccc23)cc1	-3.95%
CO[C@@H](C(=O)N1Cc2[nH]nc(NC(=O)c3ccc(N4CCN(C)CC4)cc3)c2C1)c1ccccc1 [Danusertib]	-17.3%
CNC(=O)c1cc(Oc2ccc(NC(=O)Nc3ccc(Cl)c(C(F)(F)F)c3)cc2)ccn1 [Sorafenib]	2.21%
Cc1cnc(Nc2ccc(OCCN3CCCC3)cc2)nc1Nc1cccc(S(=O)(=O)NC(C)(C)C)c1 [Fedratinib]	-9.15%
C[C@@H](Oc1cc(-c2cnn(C3CCNCC3)c2)cnc1N)c1c(Cl)ccc(F)c1Cl [Crizotinib]	-5.74%
NC(=O)c1[nH]nc([C@@H]2O[C@H](CO)[C@@H](O)[C@H]2O)c1O [Pyrazofurin]	5.89%
O=C(/C=C/c1ccc2ccccc2n1)c1ccncc1	7.96%

Compound	percent difference in area under dose-response curve
CC[C@]1(O)C[C@@H]2CN(CCc3c([nH]c4ccccc34)[C@@](C(=O)OC)(c3cc4c(cc3OC)N(C)[C@H]3[C@@](O)(C(=O)OC)[C@H](OC(C)=O)[C@]5(CC)C=CCN6CC[C@]43[C@@H]65)C2)C1 [Vinblastine]	-27.2%
COc1ccc(C2=N[C@H](c3ccc(Cl)cc3)[C@H](c3ccc(Cl)cc3)N2C(=O)N2CCNC(=O)C2)c(OC(C)C)c1 [Nutlin3b]	2.03%
C=CCn1c(=O)c2cnc(Nc3ccc(N4CCN(C)CC4)cc3)nc2n1-c1cccc(C(C)(C)O)n1	0.0373%
CCCCc1nc2cc(/C=C/C(=O)NO)ccc2n1CCN(CC)CC	0.47%
COc1cc(Nc2ncc3c(n2)-c2ccc(Cl)cc2C(c2c(F)cccc2OC)=NC3)ccc1C(=O)O	-13.5%
CC(C)c1cc(C(C)C)c(CC(=O)NS(=O)(=O)Oc2c(C(C)C)cccc2C(C)C)c(C(C)C)c1 [Avasimibe]	-0.523%
C=C(c1ccc(C(=O)O)cc1)c1cc2c(cc1C)C(C)(C)CCC2(C)C [Bexarotene]	-2.87%
COc1cc(Br)c(Nc2nc(-c3c(C)nc4ncccn34)cs2)c(Br)c1	-0.202%
N#CC[C@H](C1CCCC1)n1cc(-c2ncnc3[nH]ccc23)cn1 [SRuxolitinib]	-0.914%
Clc1ccc(C(c2ccccc2Cl)C(Cl)Cl)cc1 (stereo not given) [Mitotane]	-3.24%
C#Cc1cccc(Nc2ncnc3cc(OC)c(OCCCCCCC(=O)NO)cc23)c1	8.57%
O=C1[C@H](CC[C@H](O)c2ccc(F)cc2)[C@@H](c2ccc(O)cc2)N1c1ccc(F)cc1 [Ezetimibe]	-5.77%
COc1cccc(-c2cc(F)ccc2[C@H]2Cc3nc(N)nc(C)c3C(=O)N2)n1	-28.8%
CN1CCN(c2ccc(OC(F)(F)F)c(Nc3ncc4c(n3)-c3c(c(C(N)=O)nn3CCO)CC4)c2)CC1	-12.8%
COC(=O)Nc1ccc(-c2nc(N3CCOCC3)c3cnn(C4CCN(C(=O)OC)CC4)c3n2)cc1	0.775%
CN(C)/N=N/c1[nH]cnc1C(N)=O [Dacarbazine]	-9.4%
O=C(NOCC1CC1)c1ccc(F)c(F)c1Nc1ccc(I)cc1Cl	4.08%
COc1ccccc1-c1cc(Nc2cccc(CS(N)(=O)=O)c2)ncn1	-3.21%
c1ccc(Cn2nnc3c(Sc4nc5ccccc5o4)ncnc32)cc1	0.823%
O=C(CCCCCCC(=O)Nc1ccc([C@H]2O[C@@H](CSc3nc(-c4ccccc4)c(-c4ccccc4)o3)C[C@@H](c3ccc(CO)cc3)O2)cc1)NO [Tubacin]	-4.43%
